Measured values as given in PubChem BioAssay AID1159580 (chemical genetic matrix, 2015).
Values joined by “and” are separate entries in the source; they are usually repeats but may differ in a detail not shown here. Equal entries are not always repeated. Screen size: about 5,500 compounds; about 2,000 (36%) were called active. Roughly 18% stayed inconclusive and do not appear here. No stated cut-off is given here; in the data, active means normalized growth mostly below about 0.91 (no sharp cut-off); inconclusive means no clear call, values can overlap the other calls; inactive means mostly above about 0.92. Some of the results follow.

Test: chemical genetic growth profiling, strain panel (AID 1159580);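 further: tested at 20 µM; growth read once vehicle control cultures reached saturation at 30 °C; 1 = growth at the plate median or of vehicle wells; lower values mean less growth of the strain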
Details: S. cerevisiae deletion strains, growth OD

Measured: normalized growth

CO[C@@]1(NC(=O)C(C(=O)O)c2ccc(O)cc2)C(=O)N2C(C(=O)O)=C(CSc3nnnn3C)CO[C@@H]21 (stereo partly specified)
inactive: locus YAL013W, strain DEP1, active compounds read low 1.01 | locus YAL021C, strain ccr4, active compounds read low 0.993 | locus YAL026C, strain drs2, active compounds read low 1 | locus YAL030W, strain snc1, active compounds read low 0.982 | locus YBL061C, strain skt5, active compounds read low 0.979 | locus YBR021W, strain FUR4, active compounds read low 0.998 | locus YBR023C, strain chs3, active compounds read low 0.994 | locus YBR171W, strain sec66, active compounds read low 0.984 | locus YBR229C, strain ROT2, active compounds read low 1 | locus YBR231C, strain swc5, active compounds read low 0.956 | locus YBR279W, strain paf1, active compounds read low 0.995 | locus YCL011C, strain gbp2, active compounds read low 0.955 | locus YCL016C, strain dcc1, active compounds read low 0.955 | locus YCL029C, strain bik1, active compounds read low 1.03 | locus YCL061C, strain MRC1, active compounds read low 1 | locus YCL069W, strain vba3, active compounds read low 0.991 | locus YCR088W, strain abp1, active compounds read low 0.984 | locus YDL005C, strain med2, active compounds read low 0.991 | locus YDL035C, strain GPR1, active compounds read low 0.999 | locus YDL040C, strain nat1, active compounds read low 0.989 | locus YDL074C, strain BRE1, active compounds read low 1.03 | locus YDL101C, strain DUN1, active compounds read low 1.01 | locus YDL134C, strain PPH21, active compounds read low 1 | locus YDL185W, strain tfp1, active compounds read low 1.03 | locus YDL192W, strain arf1, active compounds read low 1.02 | locus YDR001C, strain nth1, active compounds read low 0.977 | locus YDR069C, strain doa4, active compounds read low 1.01 | locus YDR101C, strain arx1, active compounds read low 1.01 | locus YDR137W, strain rgp1, active compounds read low 0.98 | locus YDR150W, strain NUM1, active compounds read low 1.02 | locus YDR159W, strain sac3, active compounds read low 1.01 | locus YDR162C, strain NBP2, active compounds read low 1 | locus YDR195W, strain ref2 1 | locus YDR297W, strain sur2, active compounds read low 0.971 | locus YDR318W, strain mcm21, active compounds read low 1.02 | locus YDR334W, strain swr1, active compounds read low 0.942 | locus YDR335W, strain msn5, active compounds read low 0.981 | locus YDR388W, active compounds read low 1.02 | locus YDR392W, strain spt3, active compounds read low 0.909 | locus YDR502C, strain sam2, active compounds read low 1.01 | locus YEL003W, strain gim4, active compounds read low 0.99 | locus YEL037C, strain rad23, active compounds read low 0.988 | locus YEL061C, strain CIN8 (second series), active compounds read low 0.982 | locus YEL061C, strain CIN8, active compounds read low 1.01 | locus YER015W, strain faa2, active compounds read low 0.982 | locus YER016W, strain bim1, active compounds read low 1 | locus YER110C, active compounds read low 1.02 | locus YER111C, strain swi4, active compounds read low 0.983 | locus YER155C, strain BEM2 (second series), active compounds read low 0.993 | locus YER155C, strain BEM2, active compounds read low 1.01 | locus YER167W, strain BCK2, active compounds read low 1 | locus YFR010W, strain ubp6, active compounds read low 0.996 | locus YGL078C, strain dbp3, active compounds read low 0.998 | locus YGL086W, strain mad1, active compounds read low 1.01 | locus YGL167C, strain pmr1, active compounds read low 0.987 | locus YGL173C, strain kem1, active compounds read low 0.992 | locus YGL227W, strain vid30, active compounds read low 0.99 | locus YGL240W, strain doc1, active compounds read low 0.987 | locus YGL248W, strain PDE1, active compounds read low 1.01 | locus YGL253W, strain hxk2, active compounds read low 0.996 | locus YGR078C, strain PAC10, active compounds read low 1.02 | locus YGR135W, strain pre9, active compounds read low 1 | locus YGR229C, strain SMI1, active compounds read low 1 | locus YGR252W, strain gcn5, active compounds read low 0.93 | locus YHR013C, strain ard1, active compounds read low 0.962 | locus YHR027C, strain rpn1, active compounds read low 0.964 | locus YHR030C, strain SLT2, active compounds read low 1.01 and 0.97 | locus YHR079C, strain IRE1 (second series), active compounds read low 1.02 | locus YHR079C, strain IRE1, active compounds read low 0.99 | locus YHR094C, strain hxt1, active compounds read low 1.02 | locus YHR129C, strain ARP1, active compounds read low 1 | locus YHR142W, strain chs7, active compounds read low 0.974 | locus YHR200W, strain rpn10, active compounds read low 1.02 | locus YIL066C, strain RNR3, active compounds read low 1.02 | locus YIL073C, strain SPO22, active compounds read low 1.04 | locus YIL125W, strain kgd1, active compounds read low 1.01 | locus YIR030C, strain dcg1, active compounds read low 1.02 | locus YJL092W, strain hpr5, active compounds read low 0.983 | locus YJL095W, strain BCK1 (second series), active compounds read low 0.982 | locus YJL095W, strain BCK1, active compounds read low 1.01 | locus YJL115W, strain asf1, active compounds read low 0.96 | locus YJL129C, strain trk1, active compounds read low 0.999 | locus YJL134W, strain LCB3, active compounds read low 1 | locus YJL154C, strain vps35, active compounds read low 0.975 | locus YJL164C, strain tpk1, active compounds read low 0.989 | locus YJL166W, strain qcr8, active compounds read low 0.951 | locus YJL168C, strain set2, active compounds read low 1.02 | locus YJL187C, strain SWE1 (second series), active compounds read low 1.02 | locus YJL187C, strain SWE1, active compounds read low 0.986 | locus YJR043C, strain POL32, active compounds read low 1.01 | locus YJR066W, strain TOR1, active compounds read low 0.918
